# In PubChem BioAssay (NCATS):
# Records with an inconclusive call do not appear. Where a call stands in place of a potency, no number is given. Unmarked numbers belong to inactive results. Active and inactive are the calls of the source. Unless noted, calls follow the shape of the dose curve; as a rule, active = well fitted curve in the direction sought with a large enough effect in the repeat runs; inconclusive = weak or mixed curves; inactive = no such curve, though single readings can be large; an effect the other way counts as inactive or inconclusive.
# Columns and labels:
# [1] = A High-Content qHTS Against Drug Library for the Identification of Small Molecules that Inhibit DYT1 Early Onset Primary Dystonia-Associated Cell Pathology (AID 1645839; calls by dose curve; also: potency is read from the fitted curve at half-maximal effect)
# In short: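 High-content imaging quantified EGFP-TorsinA mislocalization in HEK293-derived cells inducibly expressing DYT1 mutant torsinA, after 48 h exposure to compound given together with tetracycline induction. Cell count served as a toxicity channel alongside %pathology.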
# [2] = target: Cytochrome P450 2D6 (Homo sapiens) (UniProt P10635); experiment: Cytochrome P450 family 2 subfamily D member 6 (CYP2D6) small molecule antagonists: luciferase biochemical (cell-free) qHTS assay (AID 1645840); also: nearly all actives have a fitted effect of over 55% in size; also: potency is read from the fitted curve at half-maximal effect
# Cytochrome P450 2D6 (Homo sapiens), sequence (P10635 whole entry, looked up): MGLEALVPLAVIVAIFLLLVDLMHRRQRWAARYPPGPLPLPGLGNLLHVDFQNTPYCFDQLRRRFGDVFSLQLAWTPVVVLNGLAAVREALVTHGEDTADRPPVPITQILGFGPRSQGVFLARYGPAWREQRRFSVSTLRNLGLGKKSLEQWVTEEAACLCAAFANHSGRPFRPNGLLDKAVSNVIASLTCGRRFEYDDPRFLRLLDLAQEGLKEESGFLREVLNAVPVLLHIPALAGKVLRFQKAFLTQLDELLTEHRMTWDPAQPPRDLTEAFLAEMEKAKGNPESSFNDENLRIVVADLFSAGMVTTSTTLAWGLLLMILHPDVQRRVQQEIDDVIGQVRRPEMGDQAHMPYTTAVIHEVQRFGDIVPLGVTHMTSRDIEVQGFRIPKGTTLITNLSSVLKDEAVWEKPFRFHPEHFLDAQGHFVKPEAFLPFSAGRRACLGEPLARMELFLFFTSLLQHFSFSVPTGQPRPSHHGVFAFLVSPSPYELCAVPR
# In short: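 P450-Glo CYP2D6 system: proluciferin substrate converted by enzyme to luciferin, read by luminescence proportional to activity. Enzyme-substrate mix with compound 10 min at room temperature, then NADPH regeneration 1 h before detection reagent.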
# [3] = target: Cytochrome P450 2C9 (Homo sapiens) (UniProt P11712); experiment: Cytochrome P450 family 2 subfamily C member 9 (CYP2C9) small molecule antagonists: luciferase biochemical (cell-free) qHTS assay (AID 1645842); also: nearly all actives have a fitted effect of over 55% in size; also: potency is read from the fitted curve at half-maximal effect
# Cytochrome P450 2C9 (Homo sapiens), sequence (P11712 whole entry, looked up): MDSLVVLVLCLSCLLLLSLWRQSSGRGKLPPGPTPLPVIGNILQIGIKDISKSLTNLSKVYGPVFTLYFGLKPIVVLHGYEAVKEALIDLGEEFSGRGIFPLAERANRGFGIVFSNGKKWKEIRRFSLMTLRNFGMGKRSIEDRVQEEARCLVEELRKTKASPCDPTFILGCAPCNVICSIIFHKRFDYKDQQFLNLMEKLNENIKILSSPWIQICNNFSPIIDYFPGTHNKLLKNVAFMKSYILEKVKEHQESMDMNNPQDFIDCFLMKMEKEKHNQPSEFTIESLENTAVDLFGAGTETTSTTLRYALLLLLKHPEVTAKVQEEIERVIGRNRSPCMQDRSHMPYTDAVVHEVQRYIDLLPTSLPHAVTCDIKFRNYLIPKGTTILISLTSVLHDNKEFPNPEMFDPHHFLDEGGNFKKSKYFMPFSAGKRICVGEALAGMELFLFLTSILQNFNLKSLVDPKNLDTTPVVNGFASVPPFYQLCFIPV
# In short: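 P450-Glo CYP2C9 system: proluciferin substrate with enzyme in mix containing 0.4% BSA, 10 min at room temperature, then NADPH regeneration solution added and incubated 1 h at 37C. Detection reagent stopped reaction; luminescence read after 20 min as RLU.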
# [4] = target: Papain (Carica papaya) (UniProt P00784); experiment: Primary qHTS assay for inhibitors of the protease papain (AID 1645873; active = well fitted curve in the direction sought with a large enough effect; an effect the other way counts as inactive or inconclusive;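 also: papain turnover of Z-FR-AMC read as the AMC fluorescence gain over 10 min; series mostly up to about 50 µM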)
# Papain (Carica papaya), sequence (P00784 whole entry, looked up): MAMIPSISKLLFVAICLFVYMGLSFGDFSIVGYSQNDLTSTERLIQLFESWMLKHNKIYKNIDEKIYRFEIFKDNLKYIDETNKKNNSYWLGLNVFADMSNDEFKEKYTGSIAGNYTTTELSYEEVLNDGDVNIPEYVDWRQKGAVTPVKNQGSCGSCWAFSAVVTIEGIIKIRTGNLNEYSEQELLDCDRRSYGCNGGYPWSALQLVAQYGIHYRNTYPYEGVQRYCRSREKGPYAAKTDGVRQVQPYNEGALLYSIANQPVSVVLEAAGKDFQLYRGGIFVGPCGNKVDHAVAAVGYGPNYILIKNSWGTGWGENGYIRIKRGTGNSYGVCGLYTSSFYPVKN
# [5] = target: N-terminal Xaa-Pro-Lys N-methyltransferase 1 (Homo sapiens) (UniProt Q9BV86); experiment: Confirmatory qHTS for Inhibitors of N-terminal methyltransferase 1 (NTMT1): MTaseGlo Assay (AID 1645874; active = well fitted curve in the direction sought with a large enough effect; an effect the other way counts as inactive or inconclusive;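 also: luminescence from SAH made as NTMT1 methylates SPKRIA peptide using SAM; series mostly up to about 100 µM; nearly all actives have a fitted effect of over 65% in size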)
# N-terminal Xaa-Pro-Lys N-methyltransferase 1 (Homo sapiens), sequence (Q9BV86 whole entry, looked up): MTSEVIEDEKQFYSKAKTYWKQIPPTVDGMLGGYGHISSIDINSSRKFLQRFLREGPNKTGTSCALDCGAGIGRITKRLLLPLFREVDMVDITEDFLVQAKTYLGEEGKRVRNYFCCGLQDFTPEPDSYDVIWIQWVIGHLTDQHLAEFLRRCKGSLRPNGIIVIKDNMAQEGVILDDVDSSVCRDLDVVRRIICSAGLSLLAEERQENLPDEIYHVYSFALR
# In short: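 Inhibition was derived from luminescence after SAH-to-ATP conversion, scaled between no-enzyme and DMSO wells, then fitted by 4-parameter Hill. Conditions: 125 nM NTMT1, 100 uM SAM, 1 uM SPKRIA, 30 min RT.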
compound,measurement,setting,value
CC(=O)O[C@@H]1C(=O)O[C@@H]2[C@H]1OC(=O)[C@@H]2OC(C)=O,Potency,[1],inactive
same,Potency,[2],inactive
same,Potency,[3],inactive
CCc1cccc2c(CCO)c[nH]c12,Potency,[1],inactive
same,Potency,[3],inactive
C/C(=N/NC(=O)c1ccncc1)C(=O)O,Potency,[1],inactive
same,Potency,[3],inactive
Nc1nc(=O)n([C@@H]2O[C@H](CO)[C@@H](O)[C@@H]2F)cc1I,Potency,[1],inactive
same,Potency,[2],inactive
same,Potency,[3],inactive
CCCCCCCCCCCCCC[N+](C)(C)C,Potency,[1],10 µM (active)
same,Potency,[3],inactive
Oc1ccccc1,Potency,[1],inactive
same,Potency,[3],inactive
O=C(O)c1ccccc1S,Potency,[1],inactive
same,Potency,[3],inactive
CC(C)=CCC/C(C)=C/CC/C(C)=C/CCC(=O)OC/C=C(\C)CCC=C(C)C,Potency,[1],inactive
same,Potency,[2],inactive
same,Potency,[3],inactive
CC(=O)Nc1c(I)c(NC(C)=O)c(I)c(C(=O)O)c1I,Potency,[1],inactive
same,Potency,[2],inactive
same,Potency,[3],inactive
CCO[C@H](Cc1ccc(OCCc2ccc(OS(C)(=O)=O)cc2)cc1)C(=O)O,Potency,[1],inactive
same,Potency,[2],inactive
same,Potency,[3],inactive
Brc1ccccc1-c1ccccc1,Potency,[1],inactive
same,Potency,[2],inactive
same,Potency,[3],inactive
N#CC1(c2ccc(F)cc2)CCC(=O)CC1,Potency,[1],inactive
same,Potency,[2],inactive
same,Potency,[3],inactive
Nc1ccc(O)cc1,Potency,[1],inactive
same,Potency,[2],6.17 µM (active)
same,Potency,[3],15.5 µM (active)
Cc1ccc2c(Cl)cc(Cl)c(O)c2n1,Potency,[1],inactive
same,Potency,[3],inactive
COC(=O)c1cc(Cl)c(NC(C)=O)cc1OC,Potency,[1],inactive
same,Potency,[2],inactive
same,Potency,[3],inactive
O=C(CCCl)NCc1ccccc1,Potency,[1],inactive
same,Potency,[2],inactive
same,Potency,[3],inactive
CCOCCn1c(C2CCN(CCc3ccc(C(C)(C)C(=O)O)cc3)CC2)nc2ccccc21,Potency,[1],inactive
same,Potency,[3],inactive
CCOC(=O)[C@H](CCc1ccccc1)N[C@@H](C)C(=O)N(CC(=O)O)C1Cc2ccccc2C1,Potency,[1],inactive
same,Potency,[3],19.5 µM (active)
Cc1cc(O)c(C)c(C)c1O,Potency,[1],inactive
same,Potency,[2],inactive
same,Potency,[3],inactive
CN(C)c1cc2c(Nc3ccc4c(cnn4Cc4ccccc4)c3)ncnc2cn1,outcome,[4],inactive
CCCCCCOC(=O)NC(=N)c1ccc(NCc2nc3cc(C(=O)N(CCC(=O)OCC)c4ccccn4)ccc3n2C)cc1,Potency,[3],1.38 µM (active)
C[C@@H](C1=C(CCN(C)C)Cc2ccccc21)c1ccccn1,Potency,[2],11 µM (active)
CCC(C(=O)OCCN1CCOC(c2ccccc2)C1C)c1ccccc1 (stereo unspecified),Potency,[2],1.74 µM (active)
same,Potency,[3],2.19 µM (active)
OC[C@]1(O)OC[C@@H](O)[C@H](O)[C@@H]1O,Potency,[2],inactive
same,Potency,[3],inactive
OCc1c[nH]c2ccccc12,Potency,[2],25.2 µM (active)
same,Potency,[3],7.31 µM (active)
CCCCC/C=C\C/C=C\CCCCCCCC(=O)NC(C)c1ccccc1 (stereo unspecified),Potency,[3],1.55 µM (active)
O=[N+]([O-])c1cncn1CCN1CCOCC1,Potency,[2],inactive
same,Potency,[3],inactive
Cc1ccc(CCn2c3c(c4cc(Cl)ccc42)CN(C)CC3)cn1,Potency,[2],2.19 µM (active)
same,Potency,[3],inactive
CCCC(=O)OCOC(=O)C1=C(C)NC(C)=C(C(=O)OC)C1c1cccc(Cl)c1Cl (stereo unspecified),Potency,[2],16.2 µM (active)
same,Potency,[3],2.04 µM (active)
CSc1ccc(/C=C2/C(C)=C(CC(=O)O)c3cc(F)ccc32)cc1,Potency,[3],inactive
O=C(CCC1CCN(Cc2ccccc2)CC1)c1ccc2c(c1)NCCCC2,Potency,[2],9.77 µM (active)
same,Potency,[3],inactive
CSCC[C@H](NC(=O)[C@H](Cc1c[nH]c2ccccc12)NC(=O)CCNC(=O)OC(C)(C)C)C(=O)N[C@@H](CC(=O)O)C(=O)N[C@@H](Cc1ccccc1)C(N)=O,Potency,[3],inactive
Oc1cccc2[nH]ccc12,Potency,[2],15.5 µM (active)
CN(C)CCOC1=Cc2ccccc2Sc2ccc(Cl)cc21,Potency,[2],1.1 µM (active)
same,Potency,[3],inactive
CNC(=O)c1c(I)c(NC(C)=O)c(I)c(C(=O)O)c1I,Potency,[2],inactive
same,Potency,[3],inactive
Cc1nn(-c2ccccc2)c(C)c1/C=N/N1CCN(Cc2ccccc2)CC1,outcome,[4],inactive
CCCN(CCC)C(=O)C(CCC(=O)OCCCN1CCN(CCOC(=O)Cc2c(C)n(C(=O)c3ccc(Cl)cc3)c3ccc(OC)cc23)CC1)NC(=O)c1ccccc1 (stereo unspecified),Potency,[2],7.76 µM (active)
same,Potency,[3],3.47 µM (active)
CC(COc1ccccc1)NN (stereo unspecified),Potency,[2],16.9 µM (active)
same,Potency,[3],23.9 µM (active)
O=C1Nc2ccccc2C1(c1ccc(O)cc1)c1ccc(O)cc1,Potency,[2],19.5 µM (active)
same,Potency,[3],4.36 µM (active)
CCOc1ccccc1OCC1CNCCO1 (stereo unspecified),Potency,[2],inactive
O=[N+]([O-])c1ccc(-c2nc(-c3ccc(F)cc3)c(-c3ccncc3)[nH]2)cc1,outcome,[4],inactive
CCN(CC)CC(=O)Oc1ccc(NC(C)=O)cc1,Potency,[2],inactive
same,Potency,[3],inactive
Cn1cc(S(C)=O)c(=O)c2ccc(F)cc21 (stereo unspecified),Potency,[2],inactive
same,Potency,[3],inactive
C[C@@H](O[C@H]1OCCN(Cc2n[nH]c(=O)[nH]2)[C@H]1c1ccc(F)cc1)c1cc(C(F)(F)F)cc(C(F)(F)F)c1,Potency,[2],20.4 µM (active)
same,Potency,[3],12.1 µM (active)
CCN(CC)CCOc1ccc(/C(=C(\Cl)c2ccccc2)c2ccccc2)cc1,Potency,[2],1.38 µM (active)
CC(=O)OC[C@H]1O[C@@H](OC(C)=O)[C@H](OC(C)=O)[C@@H]1OC(C)=O,Potency,[2],inactive
same,Potency,[3],inactive
C/C(=C(/OCCOc1ccc(Cl)cc1)c1ccc(Cl)cc1Cl)n1ccnc1,Potency,[2],0.871 µM (active)
same,Potency,[3],0.55 µM (active)
Nc1cc(C(F)(F)F)ccc1S,Potency,[2],15.5 µM (active)
same,Potency,[3],1.38 µM (active)
same,Potency,[5],inactive
CC(=O)N1CCN(c2ccc(O)cc2)CC1,Potency,[3],inactive
COC(=O)c1cc(Cl)ccc1OC,Potency,[2],inactive
same,Potency,[3],inactive
O=C1NC2CCCCN2C12CCN(CCCN1c3ccccc3CCc3ccc(Cl)cc31)CC2 (stereo unspecified),Potency,[2],2.45 µM (active)
